# Shiga toxin inh: Shiga toxin inhibition; inhibition, % at 38.7 µM; hit rate 9.2% among 290,000; Vero cells, Shiga toxin protein synthesis inhibition reporter; AID 2315; in the data active = inhibition mostly above about 28%, no sharp cut-off; inactive = mostly below about 43%; also: 0% is about no effect
# CHX counter: counter-screen for Shiga toxin inhibitors: cycloheximide protein synthesis inhibition; max response, %; hit rate 12% among 300,000; cell reporter, cycloheximide protein synthesis inhibition counterscreen; in the data active = max response mostly above about 13%, no sharp cut-off; inactive = mostly below about 14%; also: read at 38.3 µM for the half of the compounds with a filed dose; 0% is about no effect
# Marburg entry inh: Marburg virus entry inhibition; Marburg virus pseudotyped entry inhibition, cell reporter; Potency, µM (highest dose often 37.8 µM), without a hit: top-dose activity change, negative = inhibition, hits mostly inhibitors; hit rate 1.8% among 300,000; AID 540276; calls by dose curve; tested in HEK293 cells; also: potency is read from the fitted curve at half-maximal effect; % is scaled to controls: 0 for no effect and ±100 for the full control effect
# LASV entry inh: Lassa virus entry inhibition; Lassa virus pseudotype entry inhibition, cell reporter; Potency, µM (highest dose often 37.9 µM), for the others: at the top dose activity change, negative = inhibition, usual class: inhibitors; hit rate 1.2% among 300,000; AID 540256; calls by dose curve; tested in HEK293 cells; also: potency is read from the fitted curve at half-maximal effect; % is scaled to controls: 0 for no effect and ±100 for the full control effect; nearly all actives have a fitted effect of over 50% in size
# Starred values were filed as active, the others as inactive; ? = inconclusive; . = not tested or not shown; + = active, no number; [ ] = another dose, or the depositor's remark. Shown are actives, neighbours in structure and some others; about 12% of the full set was active somewhere.
SMILES,Shiga toxin inh,CHX counter,Marburg entry inh,LASV entry inh
COCCNC(=O)c1c[nH]c2ccc(S(=O)(=O)N3CCOCC3)cc2c1=O,-10,-2,.,.
Cc1ccc(Cn2nc(C)c(NC(=O)CSc3nc4c(c(C(F)(F)F)n3)CCc3ccccc3-4)c2C)cc1,-18,-9,25%,3%
Cc1cnc(=O)[nH]c1SCC(=O)Nc1nc2ccccc2s1,.,.,.,30%[46.1 µM]
Cc1ccc(NC(=O)c2ccc3c(c2)CCN3S(C)(=O)=O)cc1C,31*,29*,?,?
Cc1ccc(-c2cc(C(=O)NCc3ccco3)no2)cc1,43*,28*,12%,?
COc1cc(OC)cc(C(=O)Nc2ccc3nc4n(c(=O)c3c2)CCCCC4)c1,49*,46*,?,-13%[46.1 µM]
O=C(NCc1ccc(Cl)cc1)c1ccc(COCC(F)(F)F)o1,12,-2,?,?
O=C(CNC(=O)c1ccccc1Br)N/N=C/c1cc(Br)ccc1O,29,-3,.,.
CCc1cc(=O)oc2cc(C)cc(OC(C)C(=O)NCc3ccccn3)c12 (stereo not given),-1,-3,.,.
Cc1cc2c(s1)c1cnn(Cc3ccc(C(F)(F)F)cc3F)c(=O)c1n2C,-8,-6,.,.
CCCCCC(=O)Nc1ccc2oc(-c3cncc(Br)c3)nc2c1,31,26*,0%,49%[14.3 µM]
COc1ccc(C2/C(=C(/O)c3ccc4c(c3)CC(C)O4)C(=O)C(=O)N2CCN2CCOCC2)cc1 (stereo not given),-17,-2,-4%,-7%
COc1cccc(-c2nc(CS(=O)(=O)c3ccccc3)no2)c1,91*,51*,-2%,?
COc1cc(C2Nc3ccccc3-c3nnc(SCc4ccc(C)cc4)nc3O2)cc(OC)c1O (stereo not given),.,.,?,-6%[46.1 µM]
Cc1nc2c3ccccc3n(CCN3CCCCC3)c2s1,-27,-6,-6%,.
CCOC(=O)N1CCN(C(=O)c2ccccc2NC(=O)COc2ccccc2)CC1,109*,31*,-13%[46.1 µM],-18%
Nc1ccc2nn(-c3ccc(F)cc3)nc2c1,95*,58*,.,.
Cc1nnc(NC(=O)c2sc3ccccc3c2Cl)s1,-21,11,?,12µM*
O=[N+]([O-])c1cc(S(=O)(=O)N2CCCCC2)ccc1NCCCN1CCOCC1,42*,43,4%,17%
Cc1ccc(-c2cc3nc(C)cc(C)n3n2)cc1,78*,38*,-27%[46.1 µM],2%
CCc1c(C)sc2nc(C(C)C)nc(SCC(=O)N3CCc4ccccc4C3)c12,12,-2,?,21µM*
COC(=O)c1ccccc1NC(=O)CSc1nc(C)cc(C)n1,-10,-4,5%[46.1 µM],-5%[46.1 µM]
O=[N+]([O-])c1cccc(/C=C2\CCC(/C=N/Nc3ccc4ccccc4n3)=C2N2CCOCC2)c1,-3,17*,?,-2%
COc1ccccc1CNC(=O)C1COc2ccccc2O1 (stereo not given),43*,30*,1%,11%
COc1ccc(CCC(=O)NCCc2csc(-c3cccc(F)c3)n2)cc1,.,.,.,11%[46.1 µM]
SMILES,Shiga toxin inh,CHX counter,Marburg entry inh,LASV entry inh
CC(C)(C)c1ccc(OC(=O)c2cccnc2)cc1,20,18*,18%,-4%
Cc1ccc(-c2csc(Nc3ccccc3)[n+]2CCc2ccccc2)cc1,70*,23*,.,.
Cc1cccnc1NC(=O)c1ccc(OCc2c(C)noc2C)cc1,52*,22*,.,.
Fc1ccccc1/C=N/Nc1nc(-c2ccccn2)nc2ccccc12,1,1,.,.
COC(=O)c1ccc(NCc2cc(O)ccc2O)cc1O,.,.,?,20µM*
Cc1cccc(/C=N/Nc2cc(N3CCOCC3)nc(N3CCOCC3)n2)c1,2,-3,1.4µM*,?
O=C(N/N=C/c1ccc([N+](=O)[O-])cc1)c1cccs1,31,34*,.,.
Oc1c(N=Nc2ccccn2)ccc2ccccc12,79*,36*,4µM*,1.6µM*
CCOc1ccc(OCC)c(NC(=O)Cn2c(C)nc3ccccc3c2=O)c1,20,14,2%[46.1 µM],10%
O=C(CCN1C(=O)c2ccccc2S1(=O)=O)Nc1ccc(Cl)cc1,35,1,25%[46.1 µM],-21%[46.1 µM]
CC(C)N1CCN(S(=O)(=O)c2ccccc2)c2ccccc21,.,.,?,7%[46.1 µM]
COCCCn1cc(C(=O)c2cc(OC)ccc2OCC(=O)N2CCCCC2C)cc(C#N)c1=O (stereo not given),-5,-2,29%[46.1 µM],-10%
COCCCN1C(=O)C(O)=C(C(=O)c2ccco2)[C@H]1c1ccc(Br)cc1,.,.,-1%,.
Oc1cccc2ccc(/C=C/c3ccccc3Cl)nc12,72*,40*,.,.
COc1ccc(NC(=O)Cn2c(=O)n(Cc3ccco3)c(=O)c3sc4ccccc4c32)cc1OC,.,.,-1%[46.1 µM],-4%[46.1 µM]
CCOC(=O)Cn1cncc1-c1ccc([N+](=O)[O-])cc1,84*,72*,4%,?
O=C(COc1ccc2c(c1)OCO2)Nc1ccc(Cl)cn1,69*,51*,?,-22%[46.1 µM]
Cc1ccc(NC(=S)N/N=C/c2ccc([N+](=O)[O-])s2)cc1,+,47*,?,18µM*
O=C(CN1CCC(NC(=O)Nc2ccccc2)CC1)Nc1ccc([N+](=O)[O-])cc1,-3,-3,5%[46.1 µM],16%[46.1 µM]
Cc1ccc(NC(=O)c2cn(-c3cccc(C)n3)cn2)cc1,90*,39*,?,10%
C[C@H]1O[C@@H](OC2CC[C@]3(C=O)[C@H]4CC[C@]5(C)[C@@H](C6=CC(=O)OC6)CC[C@]5(O)[C@@H]4CC[C@]3(O)C2)CC2OC(C)(C)OC21 (stereo not given in full),-14,-7,.,.
Cc1cc(C)nc(NS(=O)(=O)c2ccc(NC(=O)c3cccs3)cc2)n1,-20,14,3%[46.1 µM],6%
Nc1ccc(C(=O)OCc2nc3ccccc3[nH]2)cc1,44,16,4%,18%
Cc1cnc2c(c1SCC(=O)NCc1ccccc1Cl)c(=O)n(C)c(=O)n2C,.,.,.,1%[46.1 µM]
Clc1ccc(-c2csc(N/N=C/c3cccnc3)n2)c(Cl)c1,-3,-2,?,7.3µM*
SMILES,Shiga toxin inh,CHX counter,Marburg entry inh,LASV entry inh
COc1ccc(C2CC(c3ccc(F)cc3)=NN2c2ccccc2)cc1OC (stereo not given),90*,26*,3%,?
O=[N+]([O-])c1ccc(COc2cccc(CNc3ccc(F)cc3)c2)cc1,37*,35*,?,-25%
COCc1c(C(=O)N2CCN(c3ccccc3C)CC2)oc2ccccc12,.,.,?,-23%
N#Cc1ccccc1Cn1cc(C(=O)c2ccco2)c2ccccc21,23*,47*,?,23%
Cc1cc(C)cc(NC(=O)COC(=O)c2n[nH]c3ccccc23)c1,65*,31,?,25%
COc1ccc(O)c(C(=O)c2cc(C#N)c(=O)n(-c3ccc(Cl)cc3)c2)c1,-1,6,.,.
Clc1ccc(Nc2nc(-c3ccncc3)cs2)cc1,.,.,7.9µM*,15%
CCN(CC)C(=O)Cn1nnc2sc(-c3ccccc3)cc2c1=O,.,.,2%[46.1 µM],15%[46.1 µM]
CC1(C)Cc2nc3sc4c(=O)n(CC(=O)NCc5ccco5)cnc4c3cc2CO1,69*,26*,?,-6%
COc1ccc2nc(NC(=O)c3ccoc3C)sc2c1,38*,48*,?,-28%[14.3 µM]
Nc1c(O)ccc2c1C(=O)c1ccccc1C2=O,34,12*,?,-7%
OC(CNc1ccccc1)COc1ccc(OCC(O)CNc2ccccc2)cc1 (stereo not given),-2,-1,11µM*,?

# From PubChem
